Assay outcomes from PubChem.
Many of the other results were omitted from the sample, so hits are more common in it than they were.
TTR transcr act = increases transthyretin transcription; actives 1.3% (n = 92,000); activation, % at 16.7 µM; AID 1117267; SH-SY5Y TTR promoter Gaussia luciferase, luminescence; 100% = recombinant luciferase protein wells;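 active means activation above the mean of all tested compounds plus 3 SD, cut at about 9.5% in these data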;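 further: cells exposed to compounds for one day before reading; 0% = median of all test compound wells on the plate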
TTR inh HuH7 = counter-screen for TTR activators: TTR transcription inhibitors in HuH7 cells; HuH7 TTR promoter-Gaussia luciferase reporter, luminescence; inhibition, % at 16.7 µM; actives 4% (n = 1,100); shares compounds with TTR transcr act;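 active means average inhibition above the solvent-only control wells' mean plus 3 SD, cut at about 15% in these data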;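 further: 0% = cells with DMSO only and 100% = cells with inhibitor control FD; inhibitors lower well luminescence so higher value means more inhibition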
TTR act confirm = confirmation of human transthyretin transcription activators; activation, % at 16.7 µM; SHSY5Y TTR promoter Gaussia luciferase, luminescence; 100% = purified Lucia enzyme wells, no cells; shares compounds with TTR transcr act; 1,100 tested, under 10 active;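 active means mean activation above a set limit taken from the earlier primary screen, cut at about 11% in these data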;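 further: 0% = DMSO-treated cells and 100% = recombinant Lucia luciferase without cells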
Active calls of the source: *.

SMILES | TTR transcr act | others
CCN(C(=O)CSc1ccc2ccccc2c1)C1CCS(=O)(=O)C1 (centres undefined) | 2
Fc1ccccc1CSc1nnc(-c2cccs2)o1 | -1
CCOC(=O)[C@]12CCCC=C1N(CCC1=CCCCC1)C(=O)[C@H](CC(=O)NCC1CCCCC1)C2 | -2
CCCCn1nnnc1C1(C)CCC(=O)N1CC1CCCCC1 (centres undefined) | 5
O=C1CC(NNc2ccccc2)C(=O)N1c1ccccc1 (centres undefined) | 11* | TTR inh HuH7=2;TTR act confirm=-1
COC(=O)[C@@]12CCCN1[C@H](c1ccc(SC3CCCCC3)cc1)[C@H]1C(=O)N(C)C(=O)[C@H]12 | -1
COC(=O)[C@]12C[C@H](CC(=O)NCc3ccccc3)C(=O)N(Cc3cccc4ccccc34)C1=C[C@H](C(C)(C)C)O[C@@H]2C | -1
CCCNC(=O)C1(C)CCN(C(=O)c2ccc3c(c2)CCO3)C1 (centres undefined) | 3
Cc1ccc(-c2c(NC(=O)Nc3ccccc3)nc3ncccn23)cc1 | 0
N#C/C(=C\c1cc2c(cc1Br)OCO2)c1ccc(C(=O)O)cc1 | 2
O=S(=O)(NCc1csc(-c2cccnc2)n1)c1ccc(Br)cc1 | 1
COc1cc(/C=C/C(=O)O)cc(S(=O)(=O)NCC2CCCO2)c1OC (centres undefined) | 22* | TTR inh HuH7=0;TTR act confirm=-1
COc1ccc(/C=N/Nc2ccccc2)cc1Cn1nc(C)c([N+](=O)[O-])c1C | 13* | TTR inh HuH7=-16;TTR act confirm=0
CCCCCCSc1nsc(NC(=O)CCC)n1 | 1
Cc1ccc(CN2CCCCC(NC(=O)c3cccc([N+](=O)[O-])c3)C2=O)cc1 (centres undefined) | 0
COc1ccccc1C(=O)C1CCCN(C(=O)c2ccc3c(c2)OCCO3)C1 (centres undefined) | 1
O=C(CN1CCN(C(=O)c2ccco2)CC1)Nc1ccc(F)cc1F | 0
COc1cc(OC)cc(C(=O)N2CCN(C3CCCCC3)CC2)c1 | 6
CCOC(=O)C(C(=O)OCC)N(C#N)c1nc(OC)nc(N(C)C)n1 | 3
CC(C)c1ccccc1NC(=O)CCCC(=O)O | 1
COC(=O)c1ccc(-c2nc(-c3cccs3)no2)cc1 | 13* | TTR inh HuH7=11;TTR act confirm=-1
C[C@@H]1CCN(C2CC2)S(=O)(=O)c2c(cccc2N2CC[C@H](N(C)C)C2)O1 | 1
CCOC(=O)C1=C[C@@H](CC)N(S(=O)(=O)c2ccc([N+](=O)[O-])cc2)[C@H]1c1ccccc1 | 48* | TTR inh HuH7=-4;TTR act confirm=0
C[C@@H]1CCN(C2CC2)S(=O)(=O)c2ccc(N3CC[C@@H](N(C)C)C3)cc2O1 | 0
C=CCn1c(C)cc(C(=O)CSc2nnc3c(Cl)cc(Cl)cn23)c1C | 22* | TTR inh HuH7=-13;TTR act confirm=0
SMILES | TTR transcr act | others
O=C(c1cccc(Br)c1)N1CCN(C(=O)N2CCOCC2)CC1 | 1
C[C@H]1[C@@H](NC(=O)c2ccc(O)cc2)CC[C@@]23CCCN2C(=O)CCC[C@@H]13 | -1
CC1(C)CC(=O)C=C(/C=C/c2ccccc2)C1 | -1
CCOC(=O)C1=CCN(S(=O)(=O)c2ccccc2F)C1c1ccccc1 (centres undefined) | -1
COc1cccc(C(=O)NCC2CCCN(C(=O)c3ccc(C=O)cc3)C2)c1OC (centres undefined) | 0
COc1ccc(CC(=O)N2CCc3ccccc32)cc1 | 21* | TTR inh HuH7=-24;TTR act confirm=0
CN1C2=N[C@@H](c3ccccc3)CC(=O)N2/C(=C\c2ccccc2)[C@H]1c1ccccc1 | 0
S=c1[nH]nc(CSc2nc3ccccc3s2)o1 | 14* | TTR inh HuH7=-10;TTR act confirm=-1
C/C(=N\NC(=O)CSc1nc(C)cc(C)n1)c1cccs1 | 0
Cc1ccc(Cc2c(-c3cccc(Br)c3)nc3cc(C)c(Br)c(C)n23)cc1 | 0
CSc1sc(C(=O)NNC(C)=O)c2c1C=CCC2 | 6
COc1ccc(NC(=O)Nc2ccc(OC)c(OC)c2)c([N+](=O)[O-])c1 | 2
Cc1ccsc1-c1nc(C(N)=O)c2[nH]c(=O)n(-c3ccc(Cl)cc3)c2n1 | 2
O=S(=O)(c1ccccc1)N1CCN(S(=O)(=O)c2ccc3c(c2)OCCO3)CC1 | 0
CCCCCn1nnnc1C1(C)CSCC(=O)N1Cc1ccco1 (centres undefined) | 8
Cc1c(Cl)cccc1NC(=O)CCN1CCN(C)CC1 | 2
COc1cc(C(=O)NC(C)c2ccc3ccccc3c2)cc(Cl)c1O (centres undefined) | 0
COc1ccc(C(=O)C2CCN(C(=O)c3ccco3)CC2)cc1 | 11* | TTR inh HuH7=11;TTR act confirm=-1
COc1ccc(-c2nnc(SCc3nc4ccccc4s3)n2C(C)C)cc1 | -1
CCCc1nc2c(s1)CCc1onc(-c3ccc(OC)cc3)c1-2 | -4
COc1ccccc1-n1cnc2c(c1=O)c1nc3ccccc3nc1n2CCc1ccccc1 | 1
Cc1ccc(CCNC(=O)c2cc(S(=O)(=O)N3CCCCC3)c[nH]2)cc1 | -2
CCOC(=O)C1(C(=O)OCC)Cc2c([nH]c3ccccc23)[C@]2(N1)C(=O)N(C)c1ccc(Br)cc12 | -3
COc1ccc2nc(NN=C(C)c3ccccn3)cc(C)c2c1 | -2
O=C1c2ccccc2C(=O)N1c1nccs1 | 0
SMILES | TTR transcr act | others
O=C(NC1CCCCCC1)c1cccc(S(=O)(=O)N2CCOCC2)c1 | 3
COC(=O)[C@@]12CCCN1[C@H](c1ccc(-c3ccccc3)cc1)[C@H]1C(=O)N(C)C(=O)[C@H]12 | 4
Cc1cc(C)n2nc(C(=O)OCC(=O)Nc3ccc4c(c3)OC(F)(F)O4)nc2n1 | -1
COc1ccc([C@H]2C[C@H](O)[C@@H](n3cc(C4CC4)nn3)CN2C(=O)c2cccs2)cc1 | 1
COC(CNC(=O)[C@H](Cc1c[nH]c2ccccc12)NC1(C(=O)NC2CCCCC2)CCCCC1)OC | 0
CCN1C(=O)[C@@H]2[C@@H](c3ccc(-c4ccc(C(C)=O)cc4)cc3)N3CCCC[C@@]3(C(=O)OC)[C@@H]2C1=O | 12* | TTR inh HuH7=1;TTR act confirm=-1
CC(C)N1CCCCC(NC(=O)COCc2ccccc2)C1=O (centres undefined) | 0
Cc1cc(C(=O)NNC(=S)NCC(C)C)no1 | 0
Cc1cc2c(NC(=O)CCCC(=O)O)cccc2nn1 | 10* | TTR inh HuH7=-11;TTR act confirm=-1
CCc1ccc(Nc2nc(N3CCOCC3)nc(N3CCOCC3)n2)cc1 | 1
